Source: PubChem BioAssay (NCI)
The panel holds about 79,000 compounds, 15% with a hit somewhere; the sample as a whole holds those more often. Unmarked numbers belong to inactive results. Active and inactive are the calls of the source. Cut-off read from the data, not from the text of the source: active = growth inhibition above about 70%; inactive = the rest.

assay: NCI Yeast Anticancer Drug Screen. Data for the sgs1 strain (AID 173);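 note: 0% = growth of vehicle-only control cultures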; settings: S. cerevisiae sgs1 mutant, at 11.0 µM, hits give high values
Method in brief: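 Yeast mutant strains carrying defined defects in DNA damage repair or cell cycle control were exposed to test compounds. Growth inhibition was scored against vehicle-treated controls.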

SMILES | growth inhibition
CCC/C(Cl)=N\OC(=O)Nc1cccc(C(F)(F)F)c1 | 81% (active)
[O-][n+]1c2ccc(O)cc2nc2ccc(Cl)cc21 | 26%
Clc1ccccc1C1OC1c1ccccc1Cl (centres undefined) | -81%
c1ccc2c(c1)c1ncccc1c1nccnc21 | -2%
CC(=O)Nc1ccc2c(c1)C(=Nc1ccc(C(=O)O)cc1)c1ccccc1-2 | 9%
COc1ccc(OC)c2cc3ccccc3cc12 | -5%
COc1cc(C2c3cc4c(cc3OC(NNc3ccccc3)C2C)OCO4)cc(OC)c1OC (centres undefined) | 34%
O=C1c2cc([N+](=O)[O-])ccc2-c2cccc(F)c21 | 21%
CCCCCCCCCCCC(=O)N(C)C | -13%
CCCCCCCCCCCC1=C(O)C(=O)C=C(O)C1=O | 46%
Cc1ccc(CSC(N)=Nc2ccccc2)cc1C | 7%
CCCCCCCCCCC1CCC(=O)O1 (centres undefined) | 3%
O=[N+]([O-])c1cc(CCl)ccc1CCl | 79% (active)
Nc1ccc2c(c1)C(=O)c1cccc(N)c1C2=O | 37%
CCCCCCCCCCNC(=O)OCC | 7%
CC1=C(C)Cc2c(O)ccc(O)c2C1 | -9%
COc1ccc2c(c1)C(=O)c1ccccc1C2 | 0%
CCC(=O)OCCn1c2nc(=O)[nH]c(=O)c-2nc2cc(C)c(C)cc21 | 21%
O=C(OCCN1CCCCCC1)C(c1ccsc1)C1CCCCC1 (centres undefined) | 34%
Oc1c(Br)cc(Br)cc1C1CCCCC1 | 10%

SMILES | growth inhibition
CC1(C)[C@@H]2CC[C@]1(C)[C@H](OC(=O)CSC#N)C2 | 66%
S=C(N/N=C(/c1ccccc1)c1ccccn1)N1CCCCCC1 | 11%
Cc1ccc2[nH]c3c(C)c4cc[n+](C)cc4c(C)c3c2c1 | 22%
CNC(=O)OCc1c(COC(=O)NC)c(-c2ccc(-c3ccccc3)cc2)n(C)c1C | -32%
COc1ccccc1/C=C1\Sc2scc(-c3cccc([N+](=O)[O-])c3)[n+]2C1=O | 99% (active)
O=[N+]([O-])c1ccc2c(c1)C(N1CCN(CCO)CC1)Cc1ccc(F)cc1S2 (centres undefined) | -2%
Cc1ccc(CCC2=CCCc3c2ccc2ccccc32)cc1 | -1%
O=[N+]([O-])c1cccc2nccc(NCCCO)c12 | 62%
Cc1ccc(-n2cc(-c3ccc(Cl)cc3)c(C#N)c2N)cc1 | 2%
Cc1ccc(S/N=C\c2ccccc2O)cc1 | 7%
O=C(O)C1OC1(c1cccc(Cl)c1)c1ccccc1Cl (centres undefined) | 1%
NC(=S)N/N=C\c1nccc2ccccc12 | 50%
Clc1cccc(C(Nc2nncs2)Nc2nncs2)c1Cl | 16%
O=C(OCC=C1CCCC1)c1cc([N+](=O)[O-])cc([N+](=O)[O-])c1 | 26%
O=C(Nc1ccccc1)C(=O)C(C(=O)c1ccccc1)C(c1ccccc1)c1ccccc1 (centres undefined) | 3%
N#CN1C2CCC1CC(=O)C2 | -12%
COc1ccccc1C(=O)OCC1CCCN2CCCCC12 (centres undefined) | 62%
CCNc1nnc(CSc2nc(-c3ccccc3)c(-c3ccccc3)[nH]2)s1 | 18%
O=C1c2ccccc2-c2n[nH]c3cccc1c23 | 3%
